This experiment in a line: pPAFAH inhibition and serine hydrolase selectivity, late-stage follow-up, selectivity assay for pPAFAH inhibitor project, biochemical, gel-based, FP-Rh fluorescence, mouse, HTS hit compounds (AID 588773). The conditions noted are these: gel-based competitive ABPP, proteome, MW 32 kDa protein, at 10 µM.

Active and inactive are the calls of the source.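 Rule for the calls: active = inhibition of plasma PAF acetylhydrolase at a set limit or more at 0.1 µM, with tenfold selectivity over all off-targets; inactive = inhibition below the limit or weaker selectivity.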

`O=C(Oc1ccc([N+](=O)[O-])cc1)N1CCC(N2CCCCC2)CC1`: the compound was classed as inactive.

On to `CN(C)C(=O)Oc1noc2cc(Cl)ccc12`, for which the result was inactive.

(Values after PubChem BioAssay AID588773 (The Scripps Research Institute Molecular Screening Center, 2011).)
